Experimental data taken from paper PMC5540273 (PLoS ONE, 2017).

tested on: TTK; details: concentration: 1 μM, replicates: in singlicate; n = 1
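Also: KINOMEscan kinase panel screen.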

Row | SMILES | %Inh [%]
1 | CCn1c(-c2nonc2N)nc2c(-c3ccccc3)ncc(OCCCN)c21.O=C(O)C(F)(F)F.O=C(O)C(F)(F)F [GSK260205] | 0
2 | Cc1ccc(-c2ccc3occ(-c4ccc(S(C)=O)cc4)c3c2)nn1 (stereo not drawn) | 8
3 | Cn1cc(-c2ccc3c(c2)CCN3C(=O)Cc2cc(F)cc(F)c2F)c2c(N)ncnc21 [GSK2634140] | 0
4 | COc1ccc(C)c(Nc2ccnc(Nc3ccc(-c4cnc[nH]4)cc3)n2)c1.Cl [GW784041] | 15
5 | c1ccc(Oc2ccc(Nc3ccnc4cc(-c5ccc(CN6CCCCC6)o5)ccc34)cc2)nc1 [GW567143] | 28
6 | CN(c1ccc(F)c(NC(=O)c2cccc(OC(C)(C)C#N)c2Cl)c1)c1ccc2nc(NC(=O)C3CC3)sc2n1 | 6
7 | COc1cc(Nc2nccc(N3CCC(NS(=O)(=O)c4ccc(NC(C)=O)cc4)CC3)n2)cc(OC)c1OC [GSK1379825] | 1
8 | Cc1ccc(C)c(NC(=O)Nc2ccc(C)c(-c3ccc(C(=O)Nc4ccncc4)cc3)c2)c1 [GSK1398473] | 13
9 | CCNc1nccc(-c2c(-c3ccc(F)cc3)ncn2C2CCN(C)CC2)n1 | 7
10 | Cc1ccc(NC(=O)c2cccc(N3CCCCC3)c2)cc1-c1ccc(C(=O)NCC2CC2)cc1 [GSK1917008] | 11
11 | Cl.Cl.NCC(NC(=O)c1cc(-c2cccnc2)c(-c2ccnc3[nH]ccc23)s1)c1ccccc1 (stereo not drawn) [GSK1323434] | 4
12 | COc1cccc(-c2nc(-c3ccccc3)[nH]c2-c2ccncc2)c1 [SB-610250] | 16
